Test results as given in PubChem BioAssay (NCI).
Values joined by “and” are separate entries in the source; they are usually repeats but may differ in a detail not shown here. Equal values may be shown once. About 83,000 compounds went through this panel and 20% of them were active in at least one assay; those are over-represented in the sample as a whole.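 In brief: 96-well plates, 48 h treatment, single concentration, percent growth endpoint.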 Active and inactive are the calls of the source. The calls were made as follows: active = growth percent below 10; inactive = the rest.

Test system: SK-MEL-28 melanoma
Experiment: NCI-60 one-dose screen, 48 h (100 = growth as untreated, 0 = no growth, -100 = all killed)
Conditions: 10 µM unless noted

Q: How did the growth turn out when `CCN(CC)CCCC(CNc1ccnc2cc(Cl)ccc12)c1ccc(Cl)cc1` (centres undefined) was run?
A: -83.7% (active) and -85.7% (active)

Q: With `N#CCCOc1ccccc1` as the compound, how does the growth read?
A: 101% (inactive)

Q: How did the growth turn out when `COc1ccc(/C(C#N)=C/c2ccccn2)cc1` was run?
A: 107% (inactive) and 139% (inactive)

Q: Which growth does the source give for `CCN(CC)C(=S)SSC(=S)N(CC)CC` here?
A: 61.5% (inactive) and 106% (inactive)

Q: How did the growth turn out when `Nc1ccc(N=Nc2ccc(S(=O)(=O)O)cc2)cc1S(=O)(=O)O` was run?
A: 109% (inactive) and 104% (inactive)

Q: Which growth does the source give for `CCN(CC)CCOc1ccc2c(c1)C(=O)c1cc(OCCN(CC)CC)ccc1-2` here?
A: 123% (inactive) and 108% (inactive)

Q: How did the growth turn out when `O=C1OC2(c3ccccc31)c1ccc(O)c(O)c1Oc1c2ccc(O)c1O` was run?
A: 112% (inactive) and 117% (inactive)

Q: `O=S(=O)(Nc1ccccc1)C1CCCCC1` was tested. Which growth did it give?
A: 110% (inactive) and 108% (inactive)

Q: With `CCNC(=O)Nc1ccc(-c2nc3c(c(N4CCOC[C@@H]4C)n2)CCN(C2COC2)C3)cc1` as the compound, how does the growth read?
A: 25.1% (inactive) and -5.25% (active)

Q: With `CC(C)Cc1ccc(C(C)C(=O)NCc2ccc(Cn3c(=O)sn(CCCCl)c3=O)cc2)cc1` (centres undefined) as the compound, how does the growth read?
A: 107% (inactive) and -71.8% (active)

Q: `OCc1ccccn1` was tested. Which growth did it give?
A: 112% (inactive)

Q: With `Nc1ncnc2c1ncn2C1CC(O)C(CO)O1` (centres undefined) as the compound, how does the growth read?
A: 123% (inactive) and 115% (inactive)

Q: For `CCCCCCCCCCCCCCCc1cc(O)ccc1N`, which growth is on record?
A: 106% (inactive) and 103% (inactive)

Q: `Cc1ccc2nc3c(nc2c1)-c1cccc2cccc-3c12` was tested. Which growth did it give?
A: 102% (inactive)
